TDP1 block: inhibitors of human tyrosyl-DNA phosphodiesterase TDP1 | recombinant TDP1, AlphaScreen DNA substrate cleavage | Potency, µM (series often up to 130 µM), most hits filed as inhibitors | hit rate 0.28% among 350,000 | AID 485290; further: nearly all actives have a fitted effect of over 40% in size
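Steps: enzyme plus compound, 15 min RT; add biotin/phosphotyrosine-FITC oligonucleotide (15 nM final), react 5 min; add donor/acceptor beads (10 ug/ml final), 10 min; read AlphaScreen. Tdp1 at 1 nM final.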
GCN5L2 inh: inhibitors of human GCN5L2 histone acetyltransferase | Q92830 | GCN5L2 HAT assay, ThioGlo1 CoA-SH fluorescence | Potency, µM (titrated, usually from 58.9 µM), actives largely listed as inhibitors | hit rate 0.21% among 390,000
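Free CoA generated was detected with ThioGlo1 (50uM) fluorescence at Ex340nm/Em540nm, read immediately and after 20 min at room temperature. Enzyme, 20 nM in HEPES pH 7.5 buffer, saw compounds 15 min before adding 75uM H3(1-25) peptide and 70uM acetyl-CoA.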
RECQ1 inh: RECQ1 (human) helicase inhibition. P46063. RECQ1 DNA unwinding, red fluorescence kinetic read. Potency, µM (highest dose often 57.3 µM), actives largely listed as inhibitors. hit rate 0.54% among 240,000; further: nearly all actives have a fitted effect of over 30% in size
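50 nM RECQ1T1 preincubated 15 min with compound in Tris pH 8.0 buffer with MgCl2, DTT, Tween-20 and 2.5 ug/ml poly(dI-dC); started with 200 nM TAMRA/BHQ-2 forked duplex and 2 mM ATP. Unwinding read as fluorescence (525/598 nm), two reads 2 h apart.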
BLM helicase inh: inhibitors of human Bloom syndrome helicase BLM. P54132. recombinant BLM DNA unwinding, fluorescence dequenching. Potency, µM (titrated, usually from 56.1 µM), usual class: inhibitors. hit rate 0.2% among 350,000. AID 2528; further: nearly all actives have a fitted effect of over 35% in size
LMNA splice mod: changes lamin A minigene splicing in HeLa cells; HeLa LMNA splicing GFP/RFP minigene ratio, 48 h; Potency, µM (highest dose often 46.1 µM), hits mostly inhibitors; hit rate 0.01% among 200,000; AID 1487; active means well fitted inhibition curve with a large enough effect in the signal ratio, with a control signal flat, not every such curve was filed as active; inconclusive means small, poorly fitted or top-dose-only effect, or effect the other way, or a change in a side signal; the % refers to the signal ratio
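S3 HeLa stable clones carrying a lamin A-EGFP splicing minigene plus DsRed2 were seeded at 600 cells/well in Opti-MEM with 2% FBS, pin-dosed and incubated 48 h at 37°C. Acumen cytometry (488 nm) gave the GFP/RFP total-intensity ratio.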
APE1 inh: APE1 (human) endonuclease inhibition; recombinant APE1, TAMRA/BHQ-2 abasic DNA cleavage fluorescence; Potency, µM (series often up to 65.8 µM), usual class: inhibitors; AID 2517; hit rate 0.35% among 350,000; further: nearly all actives have a fitted effect of over 55% in size
Target sequence (P27695 whole entry, looked up): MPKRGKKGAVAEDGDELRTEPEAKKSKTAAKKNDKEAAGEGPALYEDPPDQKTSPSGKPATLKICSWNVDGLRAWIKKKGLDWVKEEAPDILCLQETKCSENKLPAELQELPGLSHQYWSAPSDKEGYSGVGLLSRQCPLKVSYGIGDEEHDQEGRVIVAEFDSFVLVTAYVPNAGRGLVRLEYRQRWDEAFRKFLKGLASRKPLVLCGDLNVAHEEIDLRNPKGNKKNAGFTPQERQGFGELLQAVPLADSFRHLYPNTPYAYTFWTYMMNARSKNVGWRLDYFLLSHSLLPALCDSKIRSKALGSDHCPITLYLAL
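APE1 at 0.75 nM final was preincubated with compound 15 min at room temperature, then 50 nM double-stranded THF abasic-site substrate (5'-TAMRA/3'-BHQ-2) was added. Fluorescence (ex 525/em 598 nm) was read kinetically; third-minus-first read gave activity.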
Of the large screens only hits and unclear results are named; the others gave an inactive call; ! = a repeat was not active. An excerpt weighted towards active compounds, which were near 0.9% of everything screened. Unless noted, the call rests on the fitted dose curve; in most records, active means well fitted curve in the direction sought with a large enough effect; inconclusive means small, poorly fitted or top-dose-only effect, or another doubt; inactive means no such curve, though single readings can be large; an effect the other way counts as inactive or inconclusive.

COc1ccc(NC(=O)/C=C/c2ccc(Br)o2)cn1	TDP1 block 20µM (no result: LMNA splice mod)
CC(Cc1c[nH]c2ccccc12)C(=O)O (configuration not stated)	RECQ1 inh 35µM, APE1 inh inconclusive
Cc1ccccc1-c1cncnc1N(C)Cc1ccco1	TDP1 block 22.4µM, GCN5L2 inh inconclusive, LMNA splice mod inconclusive
CN(C)[C@@H]1C(=O)C(C(=O)NCN2CCCC2)=C(O)[C@@]2(O)C(=O)C3=C(O)c4c(O)cccc4[C@@](C)(O)C3CC12 (some centres not stated)	TDP1 block 0.71µM, GCN5L2 inh 6.3µM, RECQ1 inh 3.2µM, BLM helicase inh 14µM, APE1 inh 2.5µM
c1coc(-c2nc3ccccc3nc2-c2ccco2)c1	RECQ1 inh inconclusive, BLM helicase inh 16µM (no result: TDP1 block)
O=C(/C=C/c1ccco1)N1CCN(S(=O)(=O)c2ccccc2)CC1	TDP1 block 10µM, GCN5L2 inh inconclusive, APE1 inh inconclusive (no result: RECQ1 inh, BLM helicase inh, LMNA splice mod)
Cc1cccn2c(=O)c3cc(S(=O)(=O)c4ccccc4)c(=N)n(Cc4ccco4)c3nc12	BLM helicase inh 28µM
CC(C)[C@H](NC(=O)[C@H](CCCCN)NC(=O)[C@@H](NC(=O)[C@@H]1CCCN1C(=O)[C@H](CCCN=C(N)N)NC(=O)[C@H](CCCN=C(N)N)NC(=O)[C@H](CCCCN)NC(=O)[C@H](CCCCN)NC(=O)CNC(=O)[C@@H](NC(=O)[C@@H]1CCCN1C(=O)[C@@H](N)CCCCN)C(C)C)C(C)C)C(=O)N[C@@H](Cc1ccc(O)cc1)C(=O)N1CCC[C@H]1C(=O)O	none (no result: LMNA splice mod)
Cc1ccc(S(=O)(=O)c2cc3c(=O)n4ccccc4nc3n(Cc3ccco3)c2=N)cc1C	GCN5L2 inh 16µM, BLM helicase inh inconclusive
Cc1cc(-c2ccccc2)[nH]c(=O)c1C#N	none (no result: LMNA splice mod)
CCCCCCCCCCCCCCC(C(=O)O)C(O)(CC(=O)OC)C(=O)O (configuration not stated)	GCN5L2 inh 13µM, RECQ1 inh inconclusive
COc1cccc(/C=C2/NC(=O)N(CC(=O)Nc3ccc(C)cc3)C2=O)c1OCc1cccc(C(=O)O)c1	BLM helicase inh inconclusive, APE1 inh inconclusive (no result: RECQ1 inh, LMNA splice mod)
COc1ccccc1NC(=O)C(=N\O)/C(C)=N/O	TDP1 block inconclusive, APE1 inh 22.4µM
N=c1c(S(=O)(=O)c2ccccc2)cc2c(=O)n3ccccc3nc2n1Cc1ccco1	GCN5L2 inh inconclusive, BLM helicase inh 7.1µM
COc1ccc(-c2cc3ccc(O)c(CN4CCN(CCO)CC4)c3oc2=O)cc1OC	GCN5L2 inh 17.8µM (no result: RECQ1 inh, APE1 inh)
c1ccc(C2CC(c3cccs3)=NN2c2ccccc2)cc1 (configuration not stated)	none (no result: TDP1 block, LMNA splice mod)
COc1ccc(-c2cc(=O)c3ccccc3o2)cc1OC	GCN5L2 inh 35µM
CCn1cc(/C=C(\NC(=O)c2ccccc2Cl)C(=O)N2CCN(C)CC2)c2ccccc21	GCN5L2 inh 3.16µM (no result: TDP1 block, RECQ1 inh, LMNA splice mod)
C#Cc1ccc([C@H]2C=C(C(=O)OCC=C)O[C@@H](OCC)[C@@H]2CCCO)cc1	RECQ1 inh 22µM (no result: LMNA splice mod)
Cc1cc(NS(=O)(=O)c2ccc3c(c2)CCC(=O)N3)ccc1F	none (no result: GCN5L2 inh, RECQ1 inh, BLM helicase inh, LMNA splice mod, APE1 inh)
CCOC(=O)CCSc1n[nH]c(=S)s1	GCN5L2 inh inconclusive (no result: LMNA splice mod)
Cc1noc(C)c1-c1ccc2ncnc(NCc3cccn3C)c2c1	APE1 inh inconclusive (no result: GCN5L2 inh, LMNA splice mod)
O=C(Nc1cc(Cl)cc2c1[nH]c1cnccc12)c1cccnc1	APE1 inh inconclusive (no result: LMNA splice mod)
C=CCN1c2ccccc2[C@]23C[C@@H](C(=O)OC)N(S(=O)(=O)CCCC)C2=NC(C(=O)OC)=C(C(=O)OC)[C@H]13	LMNA splice mod inconclusive (no result: GCN5L2 inh)
Cc1ccc(NS(=O)(=O)c2ccc3c(c2)CCC(=O)N3)cc1F	none (no result: GCN5L2 inh, RECQ1 inh, BLM helicase inh, LMNA splice mod, APE1 inh)
OCC1=C[C@@H](O)[C@@H]2C=CO[C@@H](OC3O[C@H](CO)[C@@H](O)[C@H](O)[C@H]3O)[C@H]12 (some centres not stated)	none (no result: LMNA splice mod)
CSc1cc2c(s1)c1cnn(Cc3cccc(O)c3)c(=O)c1n2C	none (no result: GCN5L2 inh, RECQ1 inh, BLM helicase inh, LMNA splice mod, APE1 inh)
CC(O)C#C[Si](C)(C)c1ccccc1 (configuration not stated)	none (no result: GCN5L2 inh, LMNA splice mod)
COc1cc(/C=C2/SC(=S)N(CC3CCCO3)C2=O)ccc1O (configuration not stated)	RECQ1 inh 31.6µM, APE1 inh inconclusive
N#Cc1c(-c2ccc(C(F)(F)F)cc2)no[n+]1[O-]	none (no result: TDP1 block, GCN5L2 inh, RECQ1 inh, BLM helicase inh, LMNA splice mod)
CCC(NC(=O)C1CCCO1)c1ccccc1 (configuration not stated)	TDP1 block 2.2µM (no result: RECQ1 inh, LMNA splice mod)
COc1ccc(-c2cc3ccc(O)cc3oc2=O)cc1OC	TDP1 block 79.4µM (no result: RECQ1 inh, LMNA splice mod)
CC(NC(=O)COC(=O)c1cc(NS(=O)(=O)c2ccc(Cl)c([N+](=O)[O-])c2)ccc1O)C1CC2CCC1C2 (configuration not stated)	LMNA splice mod inconclusive
CCCCC[C@H](O)/C=C/[C@@H]1[C@@H](C/C=C\CCCC(=O)O)[C@H]2CO[C@@H]1C2	LMNA splice mod inconclusive
CC(=O)c1cccc(NC(=O)CCc2nnc3ccc(NCc4ccco4)nn23)c1	TDP1 block 25µM, BLM helicase inh inconclusive (no result: RECQ1 inh, LMNA splice mod)
COc1ccc(-c2c(C3C4C=CCC(C)C4C(=O)N3Cc3ccccc3)ccc3ccccc23)cc1 (configuration not stated)	none (no result: GCN5L2 inh, LMNA splice mod)
OC[C@@H]1[C@@H](c2ccccc2)C(c2cccc(Cl)c2)=NN1c1ccccc1	TDP1 block 25µM, RECQ1 inh 32µM (no result: LMNA splice mod)
NS(=O)(=O)c1ccc(N=Nc2c(O)ccc3ccccc23)cc1	none (no result: LMNA splice mod)

Screens from PubChem.
